For test [1], the target named is Aldehyde dehydrogenase, mitochondrial (Homo sapiens) (UniProt P05091). Put plainly: qHTS for Inhibitors of the Aldehyde Dehydrogenase Family (ALDH2) Primary screen (AID 2061308). Further: nearly all actives have a fitted effect of over 55% in size. Background: qHTS replaces the single test concentration by a dilution series.
Test [2] deals with Retinaldehyde dehydrogenase 3 (Homo sapiens) (UniProt P47895). Put plainly: qHTS for Inhibitors of the Aldehyde Dehydrogenase Family (ALDH1A3) Primary screen (AID 2061315).

Results filed as inconclusive are left out. A call without a number means that no potency is given here. Calls of active or inactive are those of the source. The call rests on the fitted dose curve; in most records, active means well fitted curve in the direction sought with a large enough effect; inconclusive means small, poorly fitted or top-dose-only effect, or another doubt; inactive means no such curve, though single readings can be large; an effect the other way counts as inactive or inconclusive.

Turning to `Cc1ccc(OCCn2c(CCNC(=O)c3cccc(C#N)c3)nc3ccccc32)cc1`, the Potency entry in test [1] and in test [2] was “inactive” in each case.

Turning to `Cc1occc1CNc1ncnc2ccc(-c3ccc4c(c3)OCO4)cc12`, the Potency result in test [1] and in test [2] was “inactive” in each case.

Turning to `Cc1nc(N2CCOCC2)c2nc(-c3ccccc3)n(CCN(C)C)c2n1`, the Potency result in test [1] and in test [2] was “inactive” in each case.

`N[C@@H](Cc1ccc(OS(=O)(=O)c2ccccn2)cc1)C(=O)N1CCN(c2ccccc2)CC1`: the Potency entry in test [1] and in test [2] was “inactive” each time.

For the compound `CCOC(=O)C1CCN(C(=O)C(C)(C)NC(=O)Nc2ccc(Cl)cc2Cl)CC1`, the Potency entry in test [1] and in test [2] was “inactive” in each case.

Regarding `COc1cccc(CC(=O)Nc2nc(-c3ccc4c(c3)CCN4C(=O)c3ccccc3C)c(C)s2)c1`, the Potency entry in test [1] and in test [2] was “inactive” in each case.

As to `O=[N+]([O-])c1nccn1CO[C@@H](CO)[C@H](O)CO`, the Potency entry in test [1] and in test [2] was “inactive” throughout.

For the compound `Nc1ccc(NC(=O)Nc2nnc(-c3ccncc3)s2)cc1C(F)(F)F`, the Potency entry in test [1] and in test [2] was “inactive” in each case.

On to `COc1ccc(C(=O)Nc2nnc(-c3ccco3)o2)cc1`, for which the Potency entry in test [1] and in test [2] was “inactive” in each case.

Take `CN1[C@@H]2CC[C@H]1CC(OC(=O)C(CO)c1ccccc1)C2` (some centres not stated): the Potency result in test [1] and in test [2] was “inactive” each time.

In the case of `Cc1cc2c(s1)c1cnn(Cc3cc(C(F)(F)F)cc(Cl)c3F)c(=O)c1n2C`, the Potency entry in test [1] and in test [2] was “inactive” in each case.

Regarding `CN(Cc1nccs1)c1ncnc2ccc(-c3ccc4c(c3)OCO4)cc12`, the Potency entry in test [1] and in test [2] was “inactive” in each case.

For `CSc1ccccc1-c1ncc(C)c(NCc2ccc(-c3cccnc3)cc2)n1`, the Potency entry in test [1] and in test [2] was “inactive” each time.

Regarding `COc1ccc(C2c3c(n(CCCc4ccccc4)cnc3=N)Oc3ccc4ccccc4c32)cc1OC` (configuration not stated), the Potency result in test [1] and in test [2] was “inactive” throughout.

As to `CC(=O)Nc1sc2c(c1-c1ccc(C(N)=O)cc1)CCNC2`, the Potency result in test [1] and in test [2] was “inactive” each time.

As for `Cc1csc(CNc2ncnc3ccc(-c4ccoc4)cc23)c1`, the Potency entry in test [1] and in test [2] was “inactive” throughout.

`O=C(Nc1ccc(Cl)cc1)Nc1nnc(-c2ccncc2)s1`: the Potency result in test [1] and in test [2] was “inactive” throughout.

On to `CC(=O)Nc1sc2c(c1-c1cccs1)CCNC2`, for which the Potency entry in test [1] and in test [2] was “inactive” in each case.

On to `O=C(Nc1ccc(F)c(C(F)(F)F)c1)Nc1nnc(-c2ccncc2)o1`, for which the Potency result in test [1] and in test [2] was “inactive” each time.

For the compound `COc1cccc(OC)c1C1=Nn2c(nnc2-c2ccccc2O)SC1`, the Potency result in test [1] and in test [2] was “inactive” each time.

As for `Cc1ccc(-c2cc(C(=O)Nc3ccc(Cl)cc3)c3ccccc3n2)cc1C`, the Potency entry in test [1] and in test [2] was “inactive” in each case.

With `Cc1cc(C)nc(NC(=S)N2CCN(c3cc(C#N)cc(C#N)c3)CC2)c1`, the Potency entry in test [1] and in test [2] was “inactive” each time.

As for `CC1CCC2(C1)N=C(Nc1nc3ccccc3o1)NC1=C2C(=O)CCC1` (configuration not stated), the Potency entry in test [1] and in test [2] was “inactive” each time.

For the compound `CC1(C)CC(=O)C2=C(C1)NC(=S)NC2c1cccc(O)c1` (configuration not stated), the Potency entry in test [1] and in test [2] was “inactive” in each case.

Consider `CC1=CC(=O)CC(C)(C)C1CCC(C)OC1OC(COC(=O)c2cc(O)c(O)c(O)c2)C(O)C(O)C1O` (configuration not stated), for which the Potency entry in test [1] and in test [2] was “inactive” each time.

Consider `Cc1cc2c(s1)c1cnn(Cc3ccc(F)cc3)c(=O)c1n2C`, for which the Potency entry in test [1] and in test [2] was “inactive” each time.

`Cc1cc2c(s1)c1cnn(Cc3cccc(C(F)(F)F)c3F)c(=O)c1n2C`: the Potency entry in test [1] and in test [2] was “inactive” in each case.

On to `COc1ccc(OC)c(-c2nnc3n2N=C(c2ccccc2OC)CS3)c1`, for which the Potency entry in test [1] and in test [2] was “inactive” each time.

As for `O=C(/C=C/c1ccc(C(F)(F)F)cc1)Nc1cccc([S+](=O)([O-])Nc2ccccc2F)c1`, the Potency result in test [1] and in test [2] was “inactive” in each case.

On to `Cn1c2cc(C(=O)O)sc2c2cnn(Cc3ccccc3F)c(=O)c21`, for which the Potency result in test [1] and in test [2] was “inactive” each time.

For `Cc1ccc(NS(=O)(=O)c2ccc3c(c2)CCC(=O)N3C)cc1Cl`, the Potency entry in test [1] and in test [2] was “inactive” each time.

`CC(=O)Nc1cccc(S(=O)(=O)Nc2ccc(C)c(C)c2)c1`: the Potency result in test [1] and in test [2] was “inactive” in each case.

As for `CC(=O)Nc1cccc(-c2csc(Nc3cc(C)ccn3)n2)c1`, the Potency result in test [1] and in test [2] was “inactive” each time.

Consider `CC(=O)Nc1ccc(NC(=O)c2cnn3c(C)cc(C)nc23)cc1`, for which the Potency entry in test [1] and in test [2] was “inactive” throughout.

As to `O=C1CCc2cc(S(=O)(=O)Nc3ccc(F)cc3)ccc2N1`, the Potency entry in test [1] and in test [2] was “inactive” each time.

For the compound `CC(C)(C)OC(=O)Cc1nnc(-c2cc3ccccc3[nH]2)o1`, the Potency result in test [1] and in test [2] was “inactive” throughout.

As for `Cc1noc(C)c1-c1ccc2ncnc(NCc3ccc(C(F)(F)F)o3)c2c1`, the Potency entry in test [1] and in test [2] was “inactive” in each case.

As for `Cc1nc(Nc2ccccc2)c2nc(-c3ccccc3)n(CCCN3CCCCC3C)c2n1` (configuration not stated), the Potency entry in test [1] and in test [2] was “inactive” each time.

As for `Cc1cc2c(s1)c1c(C)nn(Cc3ccc(F)cc3)c(=O)c1n2C`, the Potency result in test [1] and in test [2] was “inactive” throughout.

As for `Cc1ccc(-c2cc(C(=O)Nc3ccc(S(C)(=O)=O)cc3)c3ccccc3n2)cc1C`, the Potency result in test [1] and in test [2] was “inactive” throughout.

Take `O=C(OCC#CCSc1nnc(-c2cccc3ccccc23)o1)c1cc2ccccc2o1`: the Potency result in test [1] and in test [2] was “inactive” each time.

Source of the values: PubChem BioAssay (NCATS).
